Assay outcomes (PubChem)
Rows were chosen to be rich in hits. Some 21% of all compounds tested hit in one or more screens of this group.
AMA1-RON2 inh – disrupts binding of P. falciparum AMA1 to RON2. AlphaScreen AMA1-biotinylated RON2 peptide binding. Potency, µM (top dose mostly 58.2 µM), without a hit: top-dose activity change, negative = inhibition, most hits filed as inhibitors. actives 0.2% (n = 360,000);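 note: potency is the fitted concentration of half-maximal effect; 0% = vehicle wells and -100% = peptide control; nearly all actives have a fitted effect of over 45% in size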
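AMA1 (3D7) with his tag at 25 nM final met compounds first, then biotinylated RON2 peptide at 25 nM; detection used donor plus acceptor beads, 10 µg/mL apiece, read by AlphaScreen after 30 min at room temperature.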
Cycloheximide cs – counter-screen hit for Shiga toxin inhibitors, cycloheximide | max response, % | actives 12% (n = 300,000) | cell reporter, cycloheximide protein synthesis inhibition counterscreen | AID 2314; in the data active = max response mostly above about 13%, no sharp cut-off; inactive = mostly below about 14%; note: read at 38.3 µM for the half of the compounds with a filed dose; 0% is about no effect
HCV inhibitor – inhibitors of hepatitis C virus infection; Huh7.5.1 HCVcc-Cre infection, luciferase reporter, 44 h; Potency, µM (series often up to 41.8 µM), without a hit: top-dose activity change, negative = inhibition, most hits filed as inhibitors; actives 3.4% (n = 340,000); AID 651820; note: potency is the fitted concentration of half-maximal effect; % is set by controls: 0 for no effect and ±100 for the full control effect
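A cell-based infection assay in which seeded cells (1,000 per well) receive test compound after 4 h, are inoculated with HCVcc-Cre at approximately 0.5 moi, and are incubated 44 h before luminescence detection.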
Pf growth 48h – inhibits P. falciparum growth in the first generation, 48 h | AID 504832 | Potency, µM (titrated, usually from 28.7 µM), for inactives: at the top dose activity change, negative = inhibition, actives largely listed as inhibitors | P. falciparum luciferase growth in erythrocytes, 48 h | actives 5.9% (n = 310,000); note: potency is the fitted concentration of half-maximal effect; % is set by controls: 0 for no effect and ±100 for the full control effect
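First compound was added to culture medium, then infected red cells at 0.1% parasitemia and 2% hematocrit (final). After incubation at 37 C under 5% CO2, luciferase detection reagent was dispensed and light output recorded.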
Shiga inhibitor – blocks Shiga toxin action in Vero cells; inhibition, % at 38.7 µM; actives 9.2% (n = 290,000); Vero cells, Shiga toxin protein synthesis inhibition reporter; in the data active = inhibition mostly above about 28%, no sharp cut-off; inactive = mostly below about 43%; note: 0% is about no effect
Pf growth 96h – inhibits malaria parasite growth, 96 h | P. falciparum luciferase reporter growth, 96 h | Potency, µM (titrated, usually from 28.7 µM), for the others: at the top dose activity change, negative = inhibition, usual class: inhibitors | actives 6.9% (n = 320,000) | AID 504834; note: potency is the fitted concentration of half-maximal effect; % is set by controls: 0 for no effect and ±100 for the full control effect
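Luminescence readout: decreased luciferase signal marks inhibited growth of reporter-expressing P. falciparum in infected red cells (2% hematocrit, 0.05% parasitemia final), exposed to compound two generations (96 h, 37 C, 5% CO2).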
Starred values were filed as active, the others as inactive; ? = inconclusive; · = no result given; [ ] = remark or other dose. Unless noted, calls come from the whole dose curve; as a rule, active = well fitted curve in the direction sought with a large enough effect; inconclusive = small, poorly fitted or top-dose-only effect, or another doubt; inactive = no such curve, though single readings can be large; an effect the other way counts as inactive or inconclusive.

SMILES	AMA1-RON2 inh	Cycloheximide cs	HCV inhibitor	Pf growth 48h	Shiga inhibitor	Pf growth 96h
COc1cc(NC(=O)c2ccc(C)cc2)c(OC)cc1NC(=O)CN1CCOCC1	8%	1	-29%	-15%	24	3%
COC(=O)C(C)N(C(=O)c1cccc2ccccc12)c1c(C)cccc1C (centres undefined)	-19%	-3	?	15µM*	-12	·
COC(=O)C1=C(c2cccc(OCc3ccccc3)c2)C[C@@H]2CC[C@H]1N2C(=O)NCCOc1ccccc1Cl	-14%	·	?	13µM*	·	?
O=[N+]([O-])c1cc(CN2CCCC2)c2cccnc2c1O	-16%	-4	11%	9.3µM*	-4	?
COc1ccc(NC(=O)c2cc(C)cc(C)c2)cc1S(=O)(=O)N1CCCCC1	-5%	·	?	?	·	?
Nc1nc(N2CCN(c3ccccn3)CC2)nc2ccccc12	0%	43*	-15%	·	89*	?
Cc1ncc(CO)c(CNc2ccc(-c3nc4ccccc4[nH]3)cc2)c1O	-4%	16*	19%	?	28	-24%
CC(C)(C)OC(=O)CNC(=O)c1nc[nH]c1C(=O)NCC(=O)OC(C)(C)C	84%	1	27%[8.37 µM]	28%	-6	10%
Cn1cc(Cl)cc(C(=O)Nc2ccccc2)c1=O	6%	34*	1%	100%	59*	119%
COc1cc(C)ccc1S(=O)(=O)n1nc(C)cc1C	-14%	-5	-4%	-8%	16	31%
COc1ccc(C(=O)Nc2ccc(Cl)cn2)cc1S(=O)(=O)N1CCCC1	-1%	·	-4%	?	·	?
CCc1nc(SCc2ccccc2C)n[nH]1	2%	21*	7%	-18%	44	6.6µM*
Cc1nc(N)ncc1C(=O)Nc1ccccc1	7%	-5	10%	32%	-5	90%
CC(=O)N1CC=CC1(CC(C)C)C(=O)NCCN1CCOCC1 (centres undefined)	35%	34*	3%	34%	55*	24%
COc1ccc(NC(=O)CN2C(=O)NC3(CC(C)CC(C)(C)C3)C2=O)cc1S(=O)(=O)N1CCCCC1 (centres undefined)	-8%	·	-32%	13µM*	·	?
COc1ccc(NC(=O)CN2C(=O)NC3(CCCCCC3)C2=O)cc1Cl	9%	·	25µM*	·	·	·
O=C(NCC(=O)N1CCN(c2ccccc2F)CC1)c1ccc(Br)o1	-18%	·	20%	-3%	·	-2%
O=[N+]([O-])c1ccc(Sc2ncccn2)c([N+](=O)[O-])c1	-30%	-2	?	13µM*	-4	3.3µM*
O=C(c1ccccc1)c1nnc(-c2ccccc2F)o1	-4%	45*	7%	62%	69*	0%
Cc1ccc(NC(=O)c2ccco2)c(NC(=O)c2cccs2)c1	-5%	9	11µM*	4%	-5	·
CCC1CCc2sc(C(=O)NNC(=O)c3ccncc3)cc2C1 (centres undefined)	38%	·	4%	-6%	·	3%
O=C(NC1CCN(S(=O)(=O)c2ccccc2C(F)(F)F)CC1)c1ccco1	23%	-1	5%	-41%	5	10%
O=[N+]([O-])c1cc(Cl)ccc1N1CCN(c2cccc(C(F)(F)F)c2)CC1	?	0	-3%	?	-13	12µM*
CCN(CC)C(=O)Cn1cc(S(=O)(=O)CC(=O)NC2CCCCC2)c2ccccc21	6%	-6	7%	-10%	-29	-15%
COc1cc(S(=O)(=O)NCc2ccccn2)c(OC)cc1Cl	25%	-2	3%	-23%	-6	9.3µM*
SMILES	AMA1-RON2 inh	Cycloheximide cs	HCV inhibitor	Pf growth 48h	Shiga inhibitor	Pf growth 96h
O=C(/C=C/c1ccc2c(c1)OCO2)Nc1nc(-c2ccc(F)cc2F)cs1	·	-5	-15%	1%	-18	?
Cc1ccc(C)c(S(=O)(=O)/N=C2\C=C(NS(=O)(=O)c3ccccc3)C(=O)c3ccccc32)c1	-22%	-4	4%	?	-7	?
O=C(Nc1ccc(F)cc1F)Nc1sccc1-c1nc2ccccc2s1	39%	3	?	?	17	?
O/N=C/c1cn(-c2ccc(Cl)cc2)nn1	-3%	37*	9%	134%	49	107%
COc1ccc(C(=O)NCC(=O)OCC(=O)Nc2ncc(Cl)cc2Cl)cc1[N+](=O)[O-]	-13%	·	-5%	-3%	·	?
CCCCn1c(SCC(=O)Nc2ccccc2C(F)(F)F)nc2ccsc2c1=O	-6%	1	-9%	0%	-16	12µM*
CN1CCN(c2ccc(NC(=O)c3ccc(Oc4ccccc4)cc3)cc2)CC1	-28%	10	?	?	31*	?
CC(O)c1ccc(Oc2cnccn2)cc1 (centres undefined)	4%	-4	19%	-1%	-11	41%
CCN(CC)C(=O)CSc1nc(-c2cccs2)cc(-c2cccs2)c1C#N	-4%	-1	2.5µM*	8.3µM*	-9	?
CN1CCN(c2ccc(NC(=O)Oc3ccccc3)cc2)CC1	-28%	-3	18%	·	-6	?
CCn1c(/C=C/c2ccccc2)nc2ccccc21	24%	33*	7.9µM*	266%	62*	-79%
Cc1ccc(-n2c(-c3ccc(Cl)cc3)c[n+]3c2CCC3)cc1	-4%	-1	?	0.26µM*	1	0.1µM*
CC(C)(C)c1ccc2c(c1)OC(C(=O)N/N=C\c1ccncc1)CO2 (centres undefined)	9%	-3	-4%	-24%	-2	22%
Cc1ccc(CSc2ncnc3c2cnn3-c2ccc(C)cc2)cc1	15%	15*	6%	155%	8	158%
